MK inhibit – inhibitors of Streptococcus pneumoniae mevalonate kinase. purified MK, PK/LDH-coupled NADH absorbance 340 nm. inhibition, % at 10 µM. 65,000 tested, 0.48% active. AID 555;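 active = ranked among the strongest by inhibition in the single 10 µM screen, a fixed top-ranked set picked for dose follow-up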
Spn PMK inh – inhibitors of Streptococcus pneumoniae phosphomevalonate kinase. purified PMK, PK/LDH-coupled NADH absorbance 340 nm. inhibition, % at 10 µM. 65,000 tested, 0.49% active. AID 539;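 active = top-ranked compounds by inhibition in the single 10 µM screen, taking a fixed number of the strongest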;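 also: 0% = full reaction with DMSO carrier and 100% = background rate without enzyme reaction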
Abs 340nm – compounds absorbing at 340 nm | compound absorbance at 340 nm, fold over control | fold change at 10 µM | 65,000 tested, under 10 active | AID 708;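 active = at 10 µM dose, initial 340 nm absorbance at least 2 fold that of control wells; inactive = change under 2 fold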;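 also: initial absorbance extrapolated from kinetic A340 decline of NADH oxidation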
NADH coupling – inhibition of NAD/NADH coupling enzymes, library profiling. coupled PK/LDH NADH assays, four targets. IC50, µM (doses to about 10 µM), inactives show at the top dose inhibition. 65,000 tested, 0.02% active. AID 774;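 active = single-dose screening hits from any of four coupled enzyme assays that gave an IC50 when retested across doses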;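 also: the DPM-DC format reads NADH fluorescence rather than 340 nm absorbance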
Spn DPM-DC inh – inhibitors of Streptococcus pneumoniae diphosphomevalonate decarboxylase. 65,000 tested, 0.49% active. calls only at 10 µM. purified DPM-DC, PK/LDH coupled NADH fluorescence;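 active = the 320 compounds with the highest percent inhibition in the single-dose primary screen, excluding strongly autofluorescent ones, cut at about 32% in these data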;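 also: kinetic rate of NADH fluorescence loss reporting ADP formed by the decarboxylase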
Autofluor 339 – intrinsic fluorescence of library compounds, ex339/em460 – biochemical, MLSMR library, data from DPM-DC assay, artefact control, profiling panel. fluorescence fold increase at 10 µM. 65,000 tested, 5.5% active. compound autofluorescence, ex339/em460 nm, NADH buffer; stronger effect = higher value; 1 = no-compound wells, NADH background;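 active = at 10 µM, mean starting fluorescence two-fold or more over control wells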;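 also: signal is the first read of a kinetic run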
Numbers without * were called inactive; i = inactive; . = no result shown; + = active, no number. Rows were chosen to be rich in hits. Some 6.5% of all compounds tested hit in one or more screens of this group.

SMILES	MK inhibit	Spn PMK inh	Abs 340nm	NADH coupling	Spn DPM-DC inh	Autofluor 339
CCOC(=O)c1[nH]c(C)c(/C(O)=C2\C(=O)C(=O)N(CCCN(C)C)C2c2cccnc2)c1C (stereo not given)	10.0	9.0	1.12	6.0%	i	1.03
CCOC(=O)N1CCN(c2nc(C)c3c(n2)CC(C)CC3=O)CC1 (stereo not given)	11.0	10.0	0.99	7.0%	i	1.06
COc1ccc2nc(N3CCC(C)CC3)c(C#N)cc2c1	10.0	2.0	1	5.0%	i	1.38
CCc1c(C)c2cc(Cl)c(O)c(CN(C)C)c2oc1=O	12.0	1.0	1.21	7.0%	.	3.68*
CCCn1c(=S)[nH]c2cc(C(=O)NCC3CCCO3)ccc2c1=O (stereo not given)	7.0	5.0	1.08	4.0%	i	1.07
Cc1nc(-c2c(-c3ccc(O)cc3O)noc2C(F)(F)F)cs1	5.0	0.0	1.03	2.0%	i	1.04
Cn1c2ccccc2c2c(C(=O)NCc3ccco3)cn(C3CCCCC3)c(=O)c21	7.0	15.0	1.05	11.0%	.	2.11*
Cc1ccc2cc(C#N)c(NCCNC(=O)C3CCC3)nc2c1C	1.0	14.0	1.06	12.0%	i	3.12*
COC(=O)C1=C(C)N=C2SCCC(=O)N2C1/C=C/c1ccccc1 (stereo not given)	9.0	3.0	0.98	4.0%	i	1.13
C=CCC1(O)C(=O)N2C(=C1C(=O)N1CCOCC1)c1ccccc1CC2(C)C (stereo not given)	3.0	0.0	1.09	1.0%	i	1.1
CC1Cc2nc(SCC(=O)NCc3ccco3)n(Cc3ccccc3)c(=O)c2S1 (stereo not given)	6.0	6.0	1.11	7.0%	i	1.04
Cn1c(C(=O)Nc2ccc3c(c2)OCO3)cc2c(=O)n(C)c3ccccc3c21	10.0	7.0	1.01	4.0%	.	2.27*
CCOc1ccc(CN2CCN(S(=O)(=O)c3ccc(NC(C)=O)cc3)CC2)cc1OC	63.0*	12.0	1.01	25.0%	i	1.06
COc1cc(NC(=O)c2ccc(-c3ccc(Br)cc3)o2)ccc1NC(=O)C(C)C	5.0	4.0	1.13	5.0%	.	3.79*
O=c1[nH]c2cc3c(cc2cc1C(c1nnnn1CC1CCCO1)N1CCCC1)OCO3 (stereo not given)	9.0	13.0	1.09	11.0%	.	4.79*
C=CCn1c(COc2ccccc2)nnc1SCC(=O)O	7.0	13.0	0.98	7.0%	i	1.08
O=C1NC(c2ccc3c(c2)OCO3)Oc2ccccc21 (stereo not given)	12.0	0.0	1.02	4.0%	i	1.26
CCOC(=O)c1c(-c2ccccc2)csc1NC(=O)c1nn(CC)cc1Br	4.0	4.0	1.07	4.0%	.	3.53*
CCOC(=O)c1sc2nc(CC(=O)OC)nc(NCC(=O)OC)c2c1C	9.0	14.0	1.06	12.0%	.	3.66*
c1cncc(C2Nc3ccccc3-c3nc4ccccc4n32)c1 (stereo not given)	i	i	1.01	4.0%	i	1.66
c1csc(-c2cnc3n2CCCC3)c1	6.0	0.0	1.05	2.0%	i	1.09
Cc1ccc(N2C(=O)C3ON(c4ccccc4)C(c4ccncc4)C3C2=O)c(C)c1 (stereo not given)	7.0	2.0	0.98	3.0%	i	1.05
c1ccc(N2CCN(Cc3ccsc3)CC2)nc1	36.0	7.0	1.05	23.0%	i	0.65
COCc1cc(C)nc(SCC(=O)N2CCC(C)CC2)c1C#N	7.0	5.0	1	4.0%	i	1.05
CCOC(=O)CC(=O)CSc1ccc2nnc(-c3ccc(C)cc3)n2n1	8.0	11.0	1	18.0%	+	0.89
SMILES	MK inhibit	Spn PMK inh	Abs 340nm	NADH coupling	Spn DPM-DC inh	Autofluor 339
O=C1CC(=O)CC(c2ccccc2Cl)C1	5.0	8.0	1.03	4.0%	i	1.07
O=C1NC(c2ccccc2Cl)Nc2ccccc21 (stereo not given)	1.0	9.0	1.03	5.0%	.	4.97*
COc1ccc(-c2cc(C(F)(F)F)nc(N3CCN(c4ccccc4)CC3)n2)cc1OC	9.0	6.0	1.03	7.0%	i	1.14
CCC(Sc1ccc2nnc(-c3ccc(F)cc3)n2n1)C(=O)O (stereo not given)	10.0	12.0	1.01	12.0%	i	2.05*
O=c1cc(-c2ccccc2)[nH]n1-c1nc2ccccc2s1	3.0	16.0	1.05	6.0%	i	1.05
CCN1C(=O)c2cccc3c(S(=O)(=O)Nc4ccc(OC)cc4OC)ccc1c23	7.0	6.0	1.06	5.0%	i	1.09
CN(C(=O)c1ccncc1)c1nnc(-c2cccnc2)s1	0.0	12.0	0.99	4.0%	i	1.12
CCOC(=O)CCc1c(C)c2ccc(OCC(=O)OC(C)C)cc2oc1=O	4.0	6.0	1.04	5.0%	.	3.69*
O=C(Nc1cccc2ccccc12)c1cnccn1	9.0	25.0*	1.01	3.0%	i	1.02
O=C(NCc1n[nH]c(=S)n1-c1ccccc1)c1ccco1	41.0*	9.0	1.02	17.0%	i	1.11
C(=N\C(/N=C/c1ccco1)c1ccco1)/c1ccco1	0.0	0.0	1.03	3.0%	i	2.05*
COc1cc(OC)cc(-c2nnc(Nc3nc4c(F)cccc4s3)o2)c1	7.0	11.0	1.04	6.0%	.	3.41*
CC(C)CCN(C(=O)CNC(=O)c1ccco1)C(C(=O)NC1CCCCC1)c1ccco1 (stereo not given)	9.0	12.0	0.99	7.0%	i	1.12
COc1ccc(-c2csc(N3CCN(C(=O)c4ccco4)CC3)n2)cc1	2.0	0.0	1.04	1.0%	i	1.06
COc1ccc(-c2cc(C(F)(F)F)nc(SCC(=O)N3CC(C)OC(C)C3)n2)cc1OC (stereo not given)	0.0	8.0	1.17	4.0%	.	3.48*
CCCCn1c(NC(=O)CC)c(C#N)c2nc3ccccc3nc21	9.0	19.0	1.01	7.0%	.	2.96*
CN(c1ccccc1)S(=O)(=O)c1ccc(C(=O)OCC(=O)N2CCOCC2)cc1	0.0	0.0	1	1.0%	i	1.05
CCOC(=O)C1CCCN(Cc2ccc(OC)cc2OC)C1 (stereo not given)	49.0*	0.0	1.07	16.0%	i	1.13
CS/C(=N\S(=O)(=O)c1cccs1)NC(=O)CSc1nc2ccccc2s1	3.0	7.0	1.02	4.0%	i	1.32
O=c1cc(-c2ccco2)oc2ccc(Cl)cc12	7.0	5.0	1.05	2.0%	.	2.35*
CS(=O)(=O)N(CC(=O)N1CCN(Cc2ccccc2)CC1)C1CCCCC1	17.0	0.0	1.05	8.0%	i	1.1
Clc1ccc2nc3ccccn3c2c1	5.0	3.0	1.06	4.0%	.	2.2*
Cc1ccc(C)c(S(=O)(=O)c2c(N)n(/N=C/c3ccco3)c3nc4ccccc4nc23)c1	0.0	0.0	1.06	1.0%	i	2.14*
O=C(NCC1CCCO1)C1CCN(S(=O)(=O)N2CCCC2)CC1 (stereo not given)	0.0	21.0	1	7.0%	i	1.01

Screening results (PubChem BioAssay)
